Measured values from PubChem BioAssay AID651793 (National Center for Advancing Translational Sciences (NCATS), 2012).
Inconclusive results are not listed. Where a call stands in place of a potency, no number is given. Active and inactive are the calls of the source. The call rests on the fitted dose curve; in most records, active means well fitted inhibition curve with a large enough effect; inconclusive means small, poorly fitted or top-dose-only effect; inactive means flat fitted curve, though single readings scatter.

Test: InCell qHTS Assay for Inhibitors of the mTORC1 Signaling Pathway in WT MEF Cells: Hit Validation
Excerpt: The mammalian target of rapamycin (mTOR) is an intracellular serine/threonine kinase Aberrant regulation of mTOR signaling plays a causative role in a number of human diseases, including cancer, benign tumors such as lymphangioleiomyomatosis (LAM) and Tuberous Sclerosis Complex (TSC), and metabolic diseases such as diabetes and obesity. This project aims to identify inhibitors of ribosomal protein S6 (rpS6) phosphorylation. The phosphorylation of rpS6 is a key event downstream of mTOR activation. The assay uses a phospho-specific antibody of phospho-rpS6 to detect inhibitors of mTOR activation. […]
For quantitative high throughput analysis of mTORC1 signaling, we developed a cell-based assay for immuno-fluorescence based detection of rpS6 phosphorylation on the Acumen Explorer that will be used a platform for the primary small molecule screen. […] The fluorescence emission from the Alexa-488 conjugated rpS6 phospho-235/236 antibody staining is selected using a […] band pass filter. Fluorescence emission from the PI stain is selected using a 575-640 nm band pass filter. The normalized phospho-S6 staining is calculated as the ratio of the integrated Alexa 488 intensity divided by the integrated PI intensity for the single concentration rapamycin control (7.5 nM) and DMSO columns. […]

Structure (SMILES)	Potency
Cn1cc(C2=C(c3cn(C4CCN(Cc5ccccn5)CC4)c4ccccc34)C(=O)NC2=O)c2ccccc21	inactive
CCOc1ccc(NC(=O)c2cc3c(C)nn(-c4ccccc4)c3s2)cc1	17.9 µM (active)
